Screening data as filed in PubChem BioAssay.
VP16 counter – VP16 counterscreen qHTS for inhibitors of ROR gamma transcriptional activity; AID 2546, 2010; Drosophila S2 Gal4-VP16 UAS-luciferase, luminescence, 20 h; Potency, µM (doses to about 53.6 µM), usual class: inhibitors; hit rate 3.5% among 310,000;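 note: Gal4-VP16 expression switched on by copper sulfate through the metallothionein promoter; nearly all actives have a fitted effect of over 50% in size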
Tau fluor cs – Counterscreen qHTS for Inhibitors of Tau Fibril Formation, Fluorescence Polarization; tau K18 P301L Alexa594 fluorescence, heparin fibrillization; Potency, µM (series often up to 57.7 µM); hit rate 0.93% among 280,000; note: nearly all actives have a fitted effect of over 55% in size
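Human tau K18 P301L (15 uM unlabeled, 0.24 uM Alexa 594-labeled) in 100 mM sodium acetate pH 7 with 20 uM heparin, 6 hr at 37 C. ThT 30 uM added, 1 hr ambient; Alexa 594 FP and total fluorescence read at 555/632 nm.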
Tau ThT inhib – qHTS for Inhibitors of Tau Fibril Formation, Thioflavin T Binding; Potency, µM (top dose mostly 57.4 µM), usual class: inhibitors; Microtubule-associated protein tau (Homo sapiens), P10636; hit rate 2.1% among 270,000; recombinant tau K18 P301L, heparin-induced fibrillization, ThT fluorescence; note: nearly all actives have a fitted effect of over 55% in size
Target sequence (P10636 561-689 P618L limits assumed): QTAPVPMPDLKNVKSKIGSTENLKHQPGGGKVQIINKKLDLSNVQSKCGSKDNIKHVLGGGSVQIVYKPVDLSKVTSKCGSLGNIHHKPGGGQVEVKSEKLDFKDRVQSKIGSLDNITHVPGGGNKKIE
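ThT emission at 510 nm, taken 1 hr after adding 30 uM dye, quantifies aggregates formed when 20 uM heparin acts on human tau K18 P301L for 6 hr at 37 C.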
RORg inh – qHTS for inhibitors of ROR gamma transcriptional activity. Nuclear receptor ROR-gamma (Mus musculus), P51450. Drosophila S2 Gal4-RORgamma UAS-luciferase reporter, 20 h. hit rate 5.4% among 310,000. Potency, µM (doses to about 53.6 µM), hits mostly inhibitors. AID 2551, 2010; note: nearly all actives have a fitted effect of over 60% in size
Target sequence (P51450 whole entry, looked up, the tested form may be a part): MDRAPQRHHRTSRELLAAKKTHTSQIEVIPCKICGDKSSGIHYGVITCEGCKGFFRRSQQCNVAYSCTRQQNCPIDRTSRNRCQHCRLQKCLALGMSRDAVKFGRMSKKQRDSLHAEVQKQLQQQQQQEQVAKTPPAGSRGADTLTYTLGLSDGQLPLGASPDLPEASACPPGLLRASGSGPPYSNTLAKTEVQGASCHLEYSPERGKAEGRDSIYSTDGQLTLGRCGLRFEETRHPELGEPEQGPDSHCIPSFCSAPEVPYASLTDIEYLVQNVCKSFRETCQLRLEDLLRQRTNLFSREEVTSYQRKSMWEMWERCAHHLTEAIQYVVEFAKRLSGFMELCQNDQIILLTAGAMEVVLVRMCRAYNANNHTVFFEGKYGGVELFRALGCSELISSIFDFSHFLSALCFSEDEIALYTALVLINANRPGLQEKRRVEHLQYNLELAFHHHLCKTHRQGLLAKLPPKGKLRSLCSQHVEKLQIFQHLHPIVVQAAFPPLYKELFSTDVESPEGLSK
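Drosophila Schneider cells stably carrying a metallothionein-driven Gal4 DBD–ROR gamma fusion and a UAS-Photinus luciferase reporter were exposed to compound for 1 hr, then induced with copper sulfate (700 uM final) for 20 hr at ambient temperature before luminescence reading.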
Tau fibril FP – qHTS for Inhibitors of Tau Fibril Formation, Fluorescence Polarization; Potency, µM (highest dose often 57.7 µM), usual class: inhibitors; K18 P301L tau heparin fibrillization, Alexa594 FP, 6 h; hit rate 0.39% among 280,000; note: nearly all actives have a fitted effect of over 55% in size
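Recombinant K18 P301L […], labeled with Alexa 594 at 0.24 uM over 15 uM unlabeled; heparin inducer 20 uM final; 37 C, 6 hr; FP endpoint.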
Hits are given with their value; 0 = inactive; ? = inconclusive; - = not tested or not shown; [ ] = another dose, or the depositor's remark. Hits are enriched below; roughly 7.3% of the tested compounds scored in any of these assays. Calls come from the whole dose curve; as a rule, active = well fitted curve in the direction sought with a large enough effect; inconclusive = small, poorly fitted or top-dose-only effect, or another doubt; inactive = no such curve, though single readings can be large; an effect the other way counts as inactive or inconclusive.

SMILES | VP16 counter | Tau fluor cs | Tau ThT inhib | RORg inh | Tau fibril FP
Cc1cccc(/C=N/NC(=O)c2cc(C)nc3ccccc23)n1 | ? | - | - | 11µM | -
Cc1c(C(=O)Nc2cccc(C(F)(F)F)c2)oc2ccc(S(=O)(=O)N3CCC4(CC3)OCCO4)cc12 | - | ? | 0 | - | ?
O=C(NC(=S)Nc1nc(-c2cccc([N+](=O)[O-])c2)cs1)c1cc(Cl)ccc1Cl | 0 | ? | 0 | ? | 0
Cn1c(=O)c2c(nc(CN3CCN(c4ccccc4F)CC3)n2Cc2ccc(F)cc2)n(C)c1=O | - | 0 | ? | - | 0
COC(=O)CSc1cnc2ccccc2n1 | 0 | 0 | 0 | 0 | 0
CCCn1nnc(NC(=S)NC(=O)c2cccs2)n1 | 5.62µM | 0 | 0 | 2µM | 0
CCCC(=O)NC(c1cccs1)c1cc(Cl)c2cccnc2c1O (configuration not stated) | 0.5µM | 0 | 0 | 0.4µM | 0
Oc1ccccc1N1CCN(C(=S)NCCc2ccccc2)CC1 | 0 | 0 | ? | ? | 0
CCC1CN(C(=O)N2CCC(C(=O)NCc3ccccc3F)CC2)c2ccccc2O1 (configuration not stated) | - | 0 | 0 | - | 0
CCN1CCN(c2cc(C)c3cc(NC(=S)N4CCN(c5ccccc5F)CC4)ccc3n2)CC1 | ? | ? | ? | 13µM | 0
O=c1[nH]c2ccc(Cl)cc2c(=O)n1Cc1ccco1 | ? | 0 | 0 | ? | 0
CC(=O)c1cccc(NC(=O)c2cnn(-c3ccccc3)c2C)c1 | 2.2µM | - | - | 3.5µM | -
CC(C)S(=O)(=O)c1oc(-c2ccc(F)cc2)nc1S(=O)(=O)c1ccccc1 | - | 0 | ? | - | 0
N/C(=N\OC(=O)/C=C/c1ccccc1Cl)c1ccccn1 | 0[10 µM] | 0 | ? | 11µM | 0
COc1ccccc1-c1cc(C(F)(F)F)nc(S(C)(=O)=O)n1 | 7.1µM | 0 | 0 | 4µM | 0
CC(=O)c1c(C)[nH]c(C(=O)Nc2ccc(S(=O)(=O)N(C)C)cc2)c1C | 0 | 0 | 0 | 0.22µM | 0
CCOC(=O)C(C(=O)OCC)N(Cc1cc(OC)ccc1OC)C(=O)C1CC(CO[Si](C)(C)C(C)(C)C)=CN1C(=O)OC(C)(C)C (configuration not stated) | 0 | - | - | 0 | -
O=C(Nc1cccc(O)c1)C1CC(c2ccc(Cl)cc2)=NO1 (configuration not stated) | 0 | - | - | 0 | -
COc1ccc(C(=O)/C=C/c2ccccc2)c(OC)c1 | 0 | 0 | ? | ? | 0
Cc1cccc(NC(=O)C2SC(=Nc3c(C)cccc3C)C(C(=O)N3CCOCC3)=C2N)c1 (configuration not stated) | 0 | ? | 7.1µM | ? | ?
OCCNC(=S)Nc1ccc(Cl)c(Cl)c1 | 0 | 0 | 0 | 0 | 0
Cc1csc(CN(C)C(=O)CC2C(=O)NCCN2Cc2ccc(Cl)c(F)c2)n1 (configuration not stated) | 0 | - | - | 0 | -
CC(=O)N(C)c1ccc(NC(=O)/C=C/c2ccccc2Cl)cc1 | 18µM | 0 | 0 | 1.1µM | 0
COc1cc(Nc2nc(-c3ccccc3)c3cc(C)ccc3n2)cc(OC)c1OC | 0 | ? | 15.8µM | 0 | ?
CCCCN1CNC(=S)N(c2ccc(C(=O)OCC)cc2)C1 | 0 | 0 | 0 | ? | 0
SMILES | VP16 counter | Tau fluor cs | Tau ThT inhib | RORg inh | Tau fibril FP
Cc1cccc(N2CCN(C(=O)CCCn3c(=O)[nH]c4ccsc4c3=O)CC2)c1C | - | 0 | 0 | - | 0
CCOC(=O)Cn1c(=O)n(C2CCCCC2)c2nc(-c3c(F)cccc3Cl)nc(C(N)=O)c21 | - | 0 | 0 | - | 0
O=c1c(NCc2ccccc2Cl)nccn1-c1ccccc1 | - | 0 | 0 | - | 0
OCC1C2c3ccccc3C(c3ccccc32)C1CO (configuration not stated) | 0 | 0 | 0 | ? | 0
CC(/C=C/c1ccccc1)=N\NC(N)=S | 2.2µM | 0 | ? | 0.56µM | 0
Cc1cccc(-n2ncc3c(N(C)C4CCCCC4)ncnc32)c1 | 0.89µM | 0 | ? | ? | 0
Cc1cc(C)cc(NC(=O)c2cc(S(=O)(=O)NCc3ccco3)ccc2F)c1 | 10µM | 0 | ? | 0 | 0
CCOC(=O)CNC(=O)N1CCc2cc(S(=O)(=O)N3CCC(C)CC3)ccc21 | - | 0 | 0 | - | 0
COC(=O)C(C(C)=O)C1=C/C(=N\S(=O)(=O)c2ccc(C)cc2)c2ccccc2C1=O (configuration not stated) | ? | ? | 32µM | 0 | ?
CCOc1c(O)ccc(/C=C2\SC(=S)NC2=O)c1[N+](=O)[O-] | 0 | ? | 10µM | 0 | ?
CCn1c(SCC(=O)Nc2ncc(C(F)(F)F)cc2Cl)nnc1-c1ccccc1 | ? | 0 | 0 | 0 | 0
O=C(Nc1nccs1)c1cc(-c2ccco2)nc2ccccc12 | 0 | 0 | ? | 0 | 0
Cc1csc(NC(=O)c2ccc3ccccc3n2)n1 | 7.08µM | - | - | 2.51µM | -
Cc1oc2ncn(C)c(=O)c2c1C(=O)NCc1ccccc1 | - | 0 | 0 | - | 0
O=C(/C=C/c1ccccc1)Nc1ccc2c(c1)OCCO2 | 12.6µM | 0 | ? | 10µM | 0
CC(C)c1ccccc1OCCNC(=S)NC(=O)c1cccnc1 | ? | 0 | ? | 3.55µM | 0
Cc1c(O)c(O)cc2c1oc1c3ccccc3oc(=O)c21 | ? | ? | ? | 7.1µM | 0
Cc1ccccc1NC(=O)C(=O)NC(C)CCc1ccccc1 (configuration not stated) | 0 | 0 | 0 | 0 | 0
Cc1nnc(Sc2cc(NCCO)c([N+](=O)[O-])c3nonc23)s1 | ? | ? | 7.94µM | 3.16µM | ?
Cc1nnc(Sc2cc(NCCCO)c([N+](=O)[O-])c3nonc23)s1 | 6.31µM | ? | 6.31µM | 3.55µM | 0
CC(=O)c1ccc(N2CCN(C(=S)Nc3cccc(F)c3)CC2)cc1 | 0 | 0 | ? | 14µM | 0
CCOC(=O)c1c(-c2cccc([N+](=O)[O-])c2)csc1N | 0 | 22µM[quencher] | ? | 0 | 0
Cc1ccccc1/C=c1\s/c(=C\C(=O)C(C)(C)C)[nH]c1=O | 0.891µM | 0 | 0 | ? | 0
CCN(C(=S)NC(=O)C1CCCC1)C1CCCCC1 | ? | 0 | 0 | 4.5µM | 0
C=CCN(CC=C)Cc1c(C)[nH]c2c(C)c(C)ccc2c1=O | 13µM | 0 | 0 | ? | ?
SMILES | VP16 counter | Tau fluor cs | Tau ThT inhib | RORg inh | Tau fibril FP
O=C(Nc1ccc(NC(=O)C2CCCCC2)cn1)c1ccco1 | 8.91µM | 0 | 0 | ? | 0
COc1ccc(CNC(=O)[C@H](C)NC(=O)C2CCN(S(=O)(=O)c3ccccc3)CC2)cc1 | 0 | - | - | 0 | -
Cc1cc(NC(=S)NC(=O)C2CC2)ccc1Br | 2.5µM | ? | ? | 2.5µM | 0
CC(C)C[C@H](NC(=O)c1[nH]cnc1C(=O)N[C@H](C)c1ccccc1)C(=O)OCc1ccccc1 | 5µM | ? | 0 | 6.3µM | ?
CCOC(=O)Cc1csc(N/N=C/c2cccc([N+](=O)[O-])c2)n1 | 0 | - | - | ? | -
CCCCC | 0 | - | - | 0 | -
COc1ccc2c(c1)Sc1ccccc1N2 | 6.3µM | 10µM[quencher] | 10µM | 6.3µM | 0
